Results as given in PubChem BioAssay (Tox21).
Results filed as inconclusive are left out. Where a call stands in place of a potency, no number is given. Calls of active or inactive are those of the source. Calls come from the whole dose curve; as a rule, active = well fitted cell-killing curve with a large enough effect in the repeat runs; inconclusive = weak or mixed curves, or effect the other way; inactive = no such curve, though single readings can be large or run the other way.

Assay: qHTS assay to identify small molecule agonists of the vitamin D receptor (VDR) signaling pathway - cell viability counter screen (AID 743224); note: nearly all actives have a fitted effect of over 50% in size
Conditions: VDR-bla HEK293T viability, CellTiter-Glo luminescence, 16 h; series mostly up to 62.6 µM
Excerpt: U.S. Tox21 Program National Center for Advancing Translational Sciences [NCATS] NIH Chemical Genomics Center [NCGC] U.S. Environmental Protection Agency [EPA] National Institutes of Environmental Health Sciences [NIEHS] National Toxicology Program [NTP] U.S. Food and Drug Administration [FDA] Tox21 Assay Overview: The vitamin D receptor (VDR), a member of nuclear hormone receptor superfamily, plays a critical role in calcium homeostasis and bone metabolism. It is also involved in cell differentiation and growth, and thrombogenicity. […] The cytotoxicity of the Tox21 compound library against the VDR-bla cell line was tested in parallel by measuring the cell viability using CellTiter-Glo assay (Promega, Madison, WI) in the same wells.
Tox21 Assay Protocol Summary: VDR-bla cells were dispensed at 2,000 cells/6 uL/well into black wall/clear-bottom 1536-well plates using a Multidrop Combi (Thermo Fisher Scientific, Waltham, MA) dispenser. After the assay plates were incubated at a 37C and 5% CO2 for 4 h, 23 nL of compounds dissolved in DMSO, positive controls or DMSO only was transferred to the assay plate by a Pintool station (Kalypsys, San Diego, CA). The plates were incubated at 37C and 5% CO2 for 16 h. After 1 uL of LiveBLAzerTM B/G FRET substrate was added using a Bioraptr Flying Reagent Dispenser (FRD) workstation (Beckman Coulter, Indianapolis, IN, USA), the plates were incubated at room temperature for 2 h, and fluorescence intensity was measured by an Envision plate reader (PerkinElmer, Shelton, CT). For cell viability readout that measures cytotoxicity, 3 ul/well of CellTiter-Glo reagent was added into the assay plates using a FRD. After 30 min incubation at room temperature, the luminescence intensity in the plates was measured using a ViewLux (PerkinElmer) plate reader.

Row | Structure (SMILES) | Potency
1 | COc1cc(NS(=O)(=O)c2ccc(N)cc2)nc(OC)n1 | inactive
2 | C=Cc1ccccn1 | inactive
3 | Cc1cccc(C)c1OCC(C)N (stereo not given) | inactive
4 | CCCCCCCCCC(C)=O | inactive
5 | CNC(=O)[C@H]1O[C@@H](n2cnc3c(NCc4cc(Cl)ccc4OCc4cc(C)no4)ncnc32)[C@H](O)[C@@H]1N | inactive
6 | On1nnc2ccccc21 | inactive
7 | CCCCCCCCSCC | inactive
8 | FC(F)(F)c1ccccc1-n1ccnc1 | inactive
9 | O=C1O[C@@H]2[C@@H](O)[C@H](O)O[C@@H]2[C@H]1O | inactive
10 | C#CC(C)N(C)C(=O)Nc1ccc(Cl)cc1 (stereo not given) | inactive
11 | CC(C)OC(=O)CCCCC(=O)OC(C)C | inactive
12 | COCCOCCOCCOCCO | inactive
13 | NCCN1CCOCC1 | inactive
14 | COc1ccc(C2CNC(=O)C2)cc1OC1CCCC1 (stereo not given) | inactive
15 | CC(C)C(=O)OCCc1ccccc1 | inactive
16 | COP(=O)(OC)OC(c1ccc(Cl)cc1)P(=O)(OC)OC (stereo not given) | inactive
17 | CC[C@H](C)C(=O)O[C@H]1C[C@H](O)C=C2C=C[C@H](C)[C@H](CC[C@@H](O)C[C@@H](O)CC(=O)O)[C@H]21 | inactive
18 | Cc1cccc(OCC(O)CNC(C)(C)C)c1C (stereo not given) | inactive
19 | CCCCCCCCC1CCC(=O)O1 (stereo not given) | inactive
20 | CN(C)C(=O)CNC(=O)Cc1ccccc1 | inactive

Row | Structure (SMILES) | Potency
21 | CC(S)C(=O)NCC(=O)O (stereo not given) | inactive
22 | O=C(O)Cc1ccc(Cl)cc1Cl | inactive
23 | O=C(O)Cc1cn(-c2ccccc2)nc1-c1ccc(Cl)cc1 | inactive
24 | COCCOC(=O)C1=C(C)NC(C)=C(C(=O)OC(C)C)C1c1cccc([N+](=O)[O-])c1 (stereo not given) | inactive
25 | Cc1[nH]cnc1-c1ccc(Cl)cc1 | inactive
26 | O=C(c1ccc(O)cc1)c1ccc(O)c(O)c1O | inactive
27 | CC(C)C[C@H](NC(=O)CNC(=O)[C@H](Cc1ccc(O)cc1)NC(=O)[C@H](CO)NC(=O)[C@H](Cc1c[nH]c2ccccc12)NC(=O)[C@H](Cc1cnc[nH]1)NC(=O)[C@@H]1CCC(=O)N1)C(=O)N[C@@H](CCCN=C(N)N)C(=O)N1CCC[C@H]1C(=O)NCC(N)=O (stereo in doubt) | inactive
28 | CC(COC(C)(C)C)OCCCO (stereo not given) | inactive
29 | c1ccc2c(c1)ccc1c3ccccc3ccc21 | inactive
30 | NC(CO)C(=O)NNCc1ccc(O)c(O)c1O (stereo not given) | inactive
31 | BrCc1cccc(Oc2ccccc2)c1 | inactive
32 | CC(C)C(=O)OCc1cccc(OC(=O)[C@@H]2N3C(=O)[C@@H](NC(=O)Cc4ccccc4)[C@H]3SC2(C)C)c1 | inactive
33 | BrCCCCCBr | inactive
34 | O=S(=O)(O)c1ccc2cc(O)c(S(=O)(=O)O)cc2c1 | inactive
35 | Cc1ccccc1N=O | inactive
36 | C=COCCOCCOCCOC=C | inactive
37 | Nc1ncnc(Nc2ccccc2)n1 | inactive
38 | CC(C)CC(=O)O | inactive
39 | CC1=CCC(C(C)C)=CC1 | inactive
40 | CCc1ccc(C=O)cc1 | inactive
